Screening data (PubChem BioAssay)
Fam108B inh = counter-screen for RBBP9 inhibitors: inhibitors of mouse Fam108B; recombinant Fam108B, FP-Rh probe fluorescence polarization; inhibition, % at 9.51 µM; 300,000 tested, 0.33% active;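 active = inhibition above the screen mean inhibition plus 3 SD, computed separately per campaign, cut at about 18% in these data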;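 also: inhibitors lower polarization as less probe binds the enzyme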
LYPLA1 inh = LYPLA1 (human) inhibition in PME1 counter-screen; recombinant LYPLA1, FP-Rh probe fluorescence polarization; inhibition, % at 5.9 µM; 320,000 tested, 0.16% active; O75608;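 active = inhibition above the mean of all tested compounds plus 3 SD, set per campaign, cut at about 14% in these data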;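 also: inhibitors block serine hydrolase probe labeling of LYPLA1 so polarization falls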
PME-1 inh = blocks human protein phosphatase methylesterase 1 | Q9Y570 | recombinant PME-1, FP-Rh probe fluorescence polarization | inhibition, % at 5.9 µM | 320,000 tested, 0.53% active | AID 2130;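 active = inhibition above the campaign mean of all compounds plus 3 SD, cut at about 26% in these data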;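 also: competitive labeling of PME-1 active site by serine hydrolase directed probe; inhibitors block probe labeling so polarization falls and inhibition rises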
Target sequence (Q9Y570 whole entry, looked up): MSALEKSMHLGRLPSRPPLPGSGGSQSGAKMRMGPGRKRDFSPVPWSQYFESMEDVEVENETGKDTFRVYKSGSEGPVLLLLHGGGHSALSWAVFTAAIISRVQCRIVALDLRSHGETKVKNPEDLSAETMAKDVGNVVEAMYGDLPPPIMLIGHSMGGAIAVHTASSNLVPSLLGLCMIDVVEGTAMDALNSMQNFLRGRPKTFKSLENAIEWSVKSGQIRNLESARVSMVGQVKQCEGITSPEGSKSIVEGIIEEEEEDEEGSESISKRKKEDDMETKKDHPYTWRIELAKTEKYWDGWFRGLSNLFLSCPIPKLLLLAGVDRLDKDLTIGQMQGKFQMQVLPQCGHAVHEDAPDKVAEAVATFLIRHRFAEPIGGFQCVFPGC
GSTO1 counter = GSTO1 inhibition, counter-screen for RBBP9 inhibitors; P78417; recombinant GSTO1, activity-based probe fluorescence polarization; inhibition, % at 5.96 µM; 300,000 tested, 1.1% active; AID 1974;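 active = inhibition above the campaign mean inhibition plus 3 SD, cut at about 35% in these data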
Target sequence (P78417 whole entry, looked up): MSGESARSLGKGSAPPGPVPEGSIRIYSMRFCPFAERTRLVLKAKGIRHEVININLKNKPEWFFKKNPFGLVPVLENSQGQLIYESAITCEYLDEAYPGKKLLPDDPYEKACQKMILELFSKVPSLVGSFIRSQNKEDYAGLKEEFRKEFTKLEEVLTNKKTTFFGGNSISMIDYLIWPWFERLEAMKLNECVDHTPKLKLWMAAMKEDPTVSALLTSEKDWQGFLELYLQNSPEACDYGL
LYPLA2 inh = counter-screen for PME1 inhibitors: inhibitors of human LYPLA2; O95372; recombinant LYPLA2, FP-Rh probe fluorescence polarization; inhibition, % at 5.9 µM; 320,000 tested, 0.38% active;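 active = inhibition above the screen-wide mean plus 3 SD, limit set per campaign, cut at about 26% in these data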
PAD4 inh = inhibitors of human PAD4 | inhibition, % at 6.36 µM | AID 485272 | Q9UM07 | 330,000 tested, 0.41% active | recombinant PAD4, RCA probe fluorescence polarization;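 active = percent inhibition above a cutoff equal to the mean of all tested compounds plus 3 SD, cut at about 15% in these data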
Fam108b confirm = Fam108b (mouse) hydrolase inhibition, confirmation assay; recombinant Fam108b, FP-Rh probe fluorescence polarization; AID 1978; 930 tested, 44% active; shares compounds with Fam108B inh; inhibition, % at 9.51 µM;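 active = inhibition above a limit from the primary screen, the mean over all compounds plus 3 SD, cut at about 19% in these data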;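 also: inhibitors free the probe so polarization falls as inhibition rises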
Fam108b ABPP HTS = mouse ABHD17B inhibition | recombinant Fam108b, gel-based ABPP, fluorophosphonate probe | shares compounds with Fam108B inh | inhibition, % at 20 µM | AID 588649 | 260 tested, 44% active; in the data active = inhibition above about 40%
Of the large screens only hits and unclear results are named; the others gave an inactive call (follow-up assays come after a bar, where shown). Hits are enriched below; roughly 1.8% of the tested compounds scored in any of these assays.

NNC(=O)c1cc2sccc2s1	none
O=C(COC(=O)CNC(=O)c1ccc(Cl)cc1)Nc1cccc(S(=O)(=O)N2CCCC2)c1	Fam108B inh 63.8 | Fam108b confirm inactive
O=C(Nc1nccs1)c1ccc(-c2ccc(F)c(Cl)c2)o1	none
O=c1cc(CSc2ccc(Cl)cc2)[nH]c2[nH]n(-c3ccccc3)c(=O)c12	Fam108B inh 19.4 | Fam108b confirm inactive
O=C(Nc1ccccc1Oc1ccccc1)C1CC1	none
COc1ccccc1NCC(=O)N/N=C/c1c(O)ccc2ccccc12	none
Cc1cnc(C(=O)NNC(=O)c2ccc(Br)cc2)cn1	none
CC(=O)Nc1ccc(NC(=O)Cc2ccc(-c3ccccc3)cc2)cc1	none
CCCc1cc(SCC(=O)Nc2c(C)n(C)n(-c3ccccc3)c2=O)n2c(nc3ccccc32)c1C#N	Fam108B inh 24.0 | Fam108b confirm 22.6
Cc1nc2scc(-c3ccc(Cl)cc3)c2c(=O)o1	Fam108B inh 46.0 | Fam108b confirm 78.7 | Fam108b ABPP HTS 80.0
Cc1cccc(NC(=O)/C(C#N)=C/c2ccc(Cl)cc2)n1	Fam108B inh 19.2 | Fam108b confirm inactive
CCC(=O)Oc1ccc2c(=O)c(-c3ccc4ccccc4n3)c(CC)oc2c1C	none
Cc1ccc(N=Nc2ccc3ccccc3c2O)cc1	Fam108B inh 28.5 | Fam108b confirm inactive
COc1cccc(N2CCN(S(=O)(=O)c3ccc4nc(-c5ccccc5)[nH]c4c3)CC2)c1	Fam108B inh 20.9 | Fam108b confirm inactive
Cn1ncc2c(Nc3ccc(Br)cc3)nc(Nc3ccc(Br)cc3)nc21	Fam108B inh 18.9 | Fam108b confirm inactive
O=C(NCc1cccs1)C1CCCN1C(=O)Nc1ccccc1[N+](=O)[O-] (configuration not stated)	none
COc1ccc(-c2csc3nc(-c4ccccc4F)oc(=O)c23)cc1	Fam108B inh 50.2 | Fam108b confirm 36.5 | Fam108b ABPP HTS 60.0
O=C(CCCCCn1c(=O)[nH]c2ccsc2c1=O)NCc1ccc2c(c1)OCO2	none
CC1=CC(C#N)(C#N)C(C#N)(C#N)C(c2ccccc2)N1 (configuration not stated)	Fam108B inh 42.8, LYPLA1 inh 41.7, PME-1 inh 50.4, LYPLA2 inh 44.4 | Fam108b confirm inactive
CC(=O)N1CCN(C(=O)CCc2nnc(CCCCc3ccccc3)o2)CC1	none
CC(C)(C)c1nc2scc(-c3ccc(Br)cc3)c2c(=O)o1	Fam108B inh 26.5 | Fam108b confirm 29.3
CC1(OC(=O)c2cccs2)C(=O)C=C2C=C(C3CC3)OC=C2C1=O (configuration not stated)	none
CC(=O)C1=C(C)NC(SCC(N)=O)=C(C#N)C1C (configuration not stated)	none
CCC(CC)NC(=O)Cc1ccccc1OC	none
CC1=NN(c2ccccc2)C(=O)/C1=C\c1sccc1C	none
Cc1cc(C)c2[nH]c(O)c(N=Nc3ccc(C(=O)O)cc3)c2c1	none
O=C(c1cccc(S(=O)(=O)NCc2ccccc2)c1)N1CCN(Cc2ccccc2)CC1	none
C=C(C)Cn1c(SCC)nc2ccccc2c1=O	none
Fc1ccc2nc(Nc3nc4cc5c(cc4s3)OCO5)sc2c1	Fam108B inh 39.7, PME-1 inh 52.5 | Fam108b confirm 45.7 | Fam108b ABPP HTS 95.0
CN1C(=O)/C(=C/c2ccc(C(=O)Nc3ccc(O)cc3C(=O)O)cc2)SC1=S	Fam108B inh 18.7, PME-1 inh 35.1 | Fam108b confirm inactive
O=c1[nH]n2c(=O)c3c([nH]c2c1N=Nc1cccc(Cl)c1)CCC3	Fam108B inh 20.8, PME-1 inh 56.2 | Fam108b confirm inactive
Cn1c(=O)c(C#N)c(-c2ccc(F)cc2)c2cc(C(=O)c3cc(Cl)cc(Cl)c3O)cnc21	Fam108B inh 22.4, PME-1 inh 63.4 | Fam108b confirm 21.5
c1cc2c3c(cccc3c1)NC1(CCC3(CC1)Nc1cccc4cccc(c14)N3)N2	Fam108B inh 36.2, PME-1 inh 47.3 | Fam108b confirm inactive
Cc1ccccc1-c1nc2sc3c(c2c(=O)o1)CCC3	Fam108B inh 20.8 | Fam108b confirm inactive
O=C(CSc1nc2ccccc2c(=O)n1CC1CCCO1)Nc1ccc(F)cc1 (configuration not stated)	none
O=C(Nc1ccc(-c2csc(Nc3ccc(Cl)cc3)n2)cc1)c1cccc(C(F)(F)F)c1	Fam108B inh 49.7, PME-1 inh 26.4 | Fam108b confirm 67.7 | Fam108b ABPP HTS 95.0
O=C1NN(c2cccc(Br)c2)C(=O)/C1=C/c1ccc(-c2cc([N+](=O)[O-])ccc2O)o1	Fam108B inh 20.5 | Fam108b confirm inactive
Cc1nn(-c2ccccc2)c(N2CCCC2)c1/C=N/NC(=O)c1cccc(S(=O)(=O)Nc2ccc(Cl)cc2)c1	Fam108B inh 21.9 | Fam108b confirm inactive
O=C1[C@@H]2Cc3c([nH]c4ccccc34)C(c3ccccc3)N2C(=O)CN1C1CC1 (some centres not stated)	Fam108B inh 19.5, PME-1 inh 27.0 | Fam108b confirm inactive
Cc1ccc2[nH]c(C)c(/C=N/Nc3nc4ccccc4s3)c2c1	Fam108B inh 27.1, PME-1 inh 57.9 | Fam108b confirm inactive
O=C(NCCC1=CCCCC1)C1CCN(S(=O)(=O)c2cccc(C(F)(F)F)c2)CC1	none (no result: Fam108B inh, GSTO1 counter)
CCN(CC)S(=O)(=O)c1ccc(N/N=C/c2ccc(O)cc2O)nc1	Fam108B inh 21.6, PME-1 inh 48.1 | Fam108b confirm inactive
O=[N+]([O-])c1ccc(/C=N/Nc2ccnc3cc(Cl)ccc23)o1	Fam108B inh 19.3 | Fam108b confirm inactive
Cc1[nH]c2ccccc2c1/C=N/Nc1ccccc1[N+](=O)[O-]	Fam108B inh 22.3, PME-1 inh 46.8 | Fam108b confirm inactive
CCC(=O)Oc1ccc(C/C(=N\O)c2ccc(O)cc2O)o1	Fam108B inh 25.9, PME-1 inh 36.0 | Fam108b confirm inactive
O=C(N/N=C/c1c(O)ccc2ccccc12)c1cccnc1	none
Cc1cc(C(=O)OCC(=O)Nc2cc(S(=O)(=O)N(C)C)ccc2Cl)c2ccccc2n1	none
CC1CCCCC1NC(=O)CSc1nnc(CC(=O)Nc2ccccc2F)n1C (configuration not stated)	none
CCOC(=O)C1=CN(Cc2ccco2)S(=O)(=O)N(CC)C1c1cccc(OC)c1 (configuration not stated)	none (no result: Fam108B inh, LYPLA1 inh, PME-1 inh, GSTO1 counter, LYPLA2 inh)
O=C(Nc1ccc(N2CCN(C(=O)c3ccco3)CC2)cc1)c1ccc(Br)cc1	none
Cc1cc(-c2sccc2C)nc(-n2cccc2)n1	none
CC(=O)Nc1ccc(S(=O)(=O)N2CCCC(C(=O)O)C2)cc1 (configuration not stated)	none
